Details in all cases: mRNA level, 48 h; actives raise or lower the signal
Read-out in experiment [1]: Glutathione S-Transferase (GSTA2), GSTA2 (gene 2939)
Put plainly: LTEA_HepaRG_GSTA2: Life Technologies and Expression Analysis (LTEA) Assay for Glutathione S-Transferase (GSTA2) using HepaRG (AID 2283497). A digest of the protocol: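 qRT-PCR readout of GSTA2 transcript, normalized to three housekeeping genes, fitted bidirectionally against 0.5% DMSO baseline. Differentiated HepaRG cells received compound for 48 h at 8 concentrations (top 100 uM, half-log steps).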

Read-out in experiment [2]: Glutamate-cysteine ligase catalytic (GCLC), GCLC (gene 2729)
Put plainly: LTEA_HepaRG_GCLC: Life Technologies and Expression Analysis (LTEA) Assay for Glutamate-cysteine ligase catalytic (GCLC) using HepaRG (AID 2283498). Summed up: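 HepaRG, 48 h exposure, 8-pt half-log series from 100 uM, 0.5% DMSO vehicle; TaqMan qRT-PCR for GCLC mRNA, housekeeping-normalized; bidirectional curve fit vs DMSO baseline.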

Read-out in experiment [3]: growth arrest and DNA damage 45 (GADD45G), GADD45G (gene 10912)
Put plainly: LTEA_HepaRG_GADD45G: Life Technologies and Expression Analysis (LTEA) Assay for growth arrest and DNA damage 45 (GADD45G) using HepaRG (AID 2283499). A digest of the protocol: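 Gain or loss of GADD45G mRNA, quantified by TaqMan qRT-PCR against three housekeeping genes, is fitted in both directions relative to 0.5% DMSO. Human HepaRG cultures receive test chemical for 48 h at up to 100 uM.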

Read-out in experiment [4]: Heat shock 70 kDa protein 1 (HSPA1A), gene 3303
In words: LTEA_HepaRG_HSPA1A: Life Technologies and Expression Analysis (LTEA) Assay for Heat shock 70 kDa protein 1 (HSPA1A) using HepaRG (AID 2283502). Summed up: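 HepaRG, 48 h exposure, 8-pt half-log CRC from 100 uM in 0.5% DMSO, duplicates. Readout: TaqMan qRT-PCR of HSPA1A mRNA, housekeeping-normalized (ACTB/GAPDH/POLR2A). Bidirectional fit vs 0.5% DMSO baseline.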

Read-out in experiment [5]: Hypoxia-inducible factor 1-alpha (Homo sapiens) (UniProt Q16665)
Put plainly: LTEA_HepaRG_HIF1A: Life Technologies and Expression Analysis (LTEA) Assay for Hypoxia-inducible factor 1 (HIF1A) Trancription factor using HepaRG (AID 2283503). A digest of the protocol:
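Gain- or loss-of-signal HIF1A mRNA changes are fitted against a DMSO baseline. HepaRG cultures receive eight concentrations, highest 100 uM, for 48 h in serum-free induction medium with 0.5% DMSO.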

Read-out in experiment [6]: 3-Hydroxy-3-Methylglutaryl-CoA Synthase 2 (HMGCS2), HMGCS2 (gene 3158)
In words: LTEA_HepaRG_HMGCS2: Life Technologies and Expression Analysis (LTEA) Assay for 3-Hydroxy-3-Methylglutaryl-CoA Synthase 2 (HMGCS2) using HepaRG (AID 2283504). A digest of the protocol: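 HepaRG, plated 48 h then switched to serum-free induction media; cmpd 8-pt, max 100 uM, 1/2-log, 0.5% DMSO, n=2, 48 h. HMGCS2 mRNA by Fluidigm TaqMan qRT-PCR, ACTB/GAPDH/POLR2A norm; bidirectional fit vs DMSO.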

Read-out in experiment [7]: HGF (gene 3082)
Put plainly: LTEA_HepaRG_HGF: Life Technologies and Expression Analysis (LTEA) Assay for Hepatocyte Growth Facto (HGF) using HepaRG (AID 2283505). Summed up: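 Read-out is HGF transcript level by qRT-PCR, normalized to three housekeeping genes, fitted bidirectionally against 0.5% DMSO vehicle. Human HepaRG cells received test chemicals for 48 h at up to 100 uM.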

Read-out in experiment [8]: Insulin Like Growth Factor 1 (IGF1), IGF1 (gene 3479)
In words: LTEA_HepaRG_IGF1: Life Technologies and Expression Analysis (LTEA) Assay for Insulin Like Growth Factor 1 (IGF1) using HepaRG (AID 2283506). Summed up:
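qRT-PCR readout of IGF1 mRNA, normalized to three housekeeping genes, after 48 h chemical exposure of HepaRG cells. Concentrations: 8-point half-log series, top 100 uM, 0.5% DMSO vehicle. Gain or loss fitted against DMSO baseline.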

Read-out in experiment [9]: Intercellular Adhesion Molecule 1 (ICAM1), ICAM1 (gene 3383)
In words: LTEA_HepaRG_ICAM1: Life Technologies and Expression Analysis (LTEA) Assay for Intercellular Adhesion Molecule 1 (ICAM1) using HepaRG (AID 2283507). A digest of the protocol:
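Readout is qRT-PCR mRNA level, normalized to three housekeeping genes and fitted bidirectionally against 0.5% DMSO vehicle. Human HepaRG cultures received compound for 48 h, top concentration 100 uM with half-log dilutions.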

Read-out in experiment [10]: Insulin-like growth factor-binding protein 1 (IGFBP1), IGFBP1 (gene 3484)
Put plainly: LTEA_HepaRG_IGFBP1: Life Technologies and Expression Analysis (LTEA) Assay for Insulin-like growth factor-binding protein 1 (IGFBP1) using HepaRG (AID 2283508). Summed up: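 Thawed HepaRG cells are plated for 48 h, switched to serum-free induction medium, then dosed in duplicate for another 48 h (100 uM top, half-log steps). Lysates in RLT go to qRT-PCR, and gain or loss of signal is fitted relative to vehicle.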

Read-out in experiment [11]: Interleukin 6 (IL6), IL6 (gene 3569)
In words: LTEA_HepaRG_IL6: Life Technologies and Expression Analysis (LTEA) Assay for Interleukin 6 (IL6) using HepaRG (AID 2283509). Summed up:
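qRT-PCR read-out of IL6 transcript, normalized to three housekeeping genes, after 48 h chemical exposure of HepaRG cells; 8-point half-log series, top 100 uM, 0.5% DMSO vehicle. Bidirectional curve fitting against DMSO baseline.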

Read-out in experiment [12]: Interleukin 6 Receptor (IL6R), IL6R (gene 3570)
Put plainly: LTEA_HepaRG_IL6R: Life Technologies and Expression Analysis (LTEA) Assay for Interleukin 6 Receptor (IL6R) using HepaRG (AID 2283510). Summed up:
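HepaRG, 48 h exposure, 8-pt half-log series, top 100 uM, 0.5% DMSO vehicle, duplicates. Read-out: TaqMan qRT-PCR of IL6R transcript, housekeeping-gene normalized. Gain or loss fitted relative to DMSO baseline.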

Read-out in experiment [13]: Keratin 19 (KRT19), KRT19 (gene 3880)
In words: LTEA_HepaRG_KRT19: Life Technologies and Expression Analysis (LTEA) Assay for Keratin 19 (KRT19) using HepaRG (AID 2283512). A digest of the protocol:
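KRT19 transcript levels, measured by Fluidigm qRT-PCR against three housekeeping genes, are fitted for gain or loss of signal relative to DMSO. Human HepaRG cells receive test chemicals (top 100 uM, half-log steps, 0.5% DMSO) for 48 hours.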

Read-out in experiment [14]: JUN Transcription Factor, JUN (gene 3725)
In words: LTEA_HepaRG_JUN: Life Technologies and Expression Analysis (LTEA) Assay for JUN Transcription Factor using HepaRG (AID 2283513). Summed up:
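HepaRG, 48 h exposure, 8-pt half-log series top 100 uM, 0.5% DMSO, duplicate. JUN mRNA by qRT-PCR (Fluidigm), housekeeping-normalized (ACTB/GAPDH/POLR2A); bidirectional curve fit vs DMSO baseline.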

Read-out in experiment [15]: Lipase C (LIPC), LIPC (gene 3990)
Put plainly: LTEA_HepaRG_LIPC: Life Technologies and Expression Analysis (LTEA) Assay for Lipase C (LIPC) using HepaRG (AID 2283514). A digest of the protocol: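 HepaRG, 48 h exposure, 8-pt half-log series from 100 uM in 0.5% DMSO, duplicates. Readout: LIPC mRNA by Fluidigm qRT-PCR, housekeeping-normalized (ACTB/GAPDH/POLR2A). Gain or loss fitted bidirectionally against DMSO baseline.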

Read-out in experiment [16]: Lipoprotein lipase (LPL), LPL (gene 4023)
In words: LTEA_HepaRG_LPL: Life Technologies and Expression Analysis (LTEA) Assay for Lipoprotein lipase (LPL) using HepaRG (AID 2283515). Summed up:
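HepaRG, 48 h exposure, 8-pt half-log dilutions from 100 uM, 0.5% DMSO vehicle, duplicates; qRT-PCR (Fluidigm array) of LPL mRNA vs housekeeping genes; bidirectional curve fit relative to DMSO baseline.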

Read-out in experiment [17]: MicroRNA 122 (MIR122), gene 406906
Put plainly: LTEA_HepaRG_MIR122: Life Technologies and Expression Analysis (LTEA) Assay for MicroRNA 122 (MIR122) using HepaRG (AID 2283516). Also: the transcript read is the microRNA miR-122. Summed up: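 qRT-PCR read-out (TaqMan, Fluidigm array), normalized to three housekeeping genes; HepaRG cells dosed 48 h at 8 concentrations up to 100 uM in 0.5% DMSO, duplicate; gain or loss fitted against DMSO baseline.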

Read-out in experiment [18]: Glutathione S-transferase M3 (GSTM3), GSTM3 (gene 2947)
In words: LTEA_HepaRG_GSTM3: Life Technologies and Expression Analysis (LTEA) Assay for Glutathione S-transferase M3 (GSTM3) using HepaRG (AID 2283501). Summed up:
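HepaRG, plated 48 h, then serum-free induction medium; test chemical 48 h, duplicate; 100 uM top, half-log x8, 0.5% DMSO. Read-out: GSTM3 mRNA (TaqMan qRT-PCR, Fluidigm array). Bidirectional fit vs DMSO.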

SMILES strings stand for the structures. Active and inactive are the calls of the source. The calls were made as follows: active = hit-call score of the fitted dose curve at least 0.9, where 1 is the maximum; inactive = score below 0.9.

Chain of Hypoxia-inducible factor 1-alpha (Homo sapiens) (Q16665 whole entry, looked up): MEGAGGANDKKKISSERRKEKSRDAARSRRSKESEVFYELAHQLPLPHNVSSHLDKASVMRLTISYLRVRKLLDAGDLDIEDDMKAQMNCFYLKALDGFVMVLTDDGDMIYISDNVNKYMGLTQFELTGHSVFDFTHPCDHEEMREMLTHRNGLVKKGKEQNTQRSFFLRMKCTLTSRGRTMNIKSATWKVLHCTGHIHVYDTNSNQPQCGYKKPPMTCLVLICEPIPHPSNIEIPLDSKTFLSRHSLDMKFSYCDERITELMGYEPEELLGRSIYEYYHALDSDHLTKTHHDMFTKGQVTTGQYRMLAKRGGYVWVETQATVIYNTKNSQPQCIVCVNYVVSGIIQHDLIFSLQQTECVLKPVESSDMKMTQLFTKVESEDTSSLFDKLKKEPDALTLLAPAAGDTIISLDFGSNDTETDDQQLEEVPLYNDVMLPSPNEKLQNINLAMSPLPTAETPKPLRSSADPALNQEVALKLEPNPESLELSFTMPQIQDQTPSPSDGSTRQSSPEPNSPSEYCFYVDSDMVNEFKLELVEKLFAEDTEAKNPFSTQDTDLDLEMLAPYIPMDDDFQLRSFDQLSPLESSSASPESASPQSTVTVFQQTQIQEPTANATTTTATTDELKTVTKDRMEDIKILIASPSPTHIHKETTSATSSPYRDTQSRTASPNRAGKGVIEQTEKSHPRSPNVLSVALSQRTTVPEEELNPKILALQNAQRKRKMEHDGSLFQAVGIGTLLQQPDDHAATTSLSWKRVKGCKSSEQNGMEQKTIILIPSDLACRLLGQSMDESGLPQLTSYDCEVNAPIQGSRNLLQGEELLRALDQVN

Regarding `CCc1cc(C2=C(C(=O)O)N(c3ccccc3C(F)(F)F)S(=O)(=O)c3ccccc32)cc2c1OCO2`, the AC50 in [1] was 78.8 µM (active); in [6] it was 81.4 µM (active); in experiment [9], 50 µM (active); in experiment [10], 75.4 µM (active); in experiment [11], 78.5 µM (active); in experiment [13], 9.92 µM (active). For the same molecule, the AC50 was 80.1 µM (active) in experiment [15] and 74.3 µM (active) in experiment [16]. The molecule was called inactive in [2], in experiment [3], in experiment [4], in [5], in experiment [7] and in experiment [8]. Further, the result in experiment [12], in experiment [14] and in experiment [17] was inactive.
On to `CC(=O)S[C@H](C(=O)N[C@H]1Cc2ccccc2[C@H]2CCC[C@@H](C(=O)O)N2C1=O)C(C)C`, for which the outcome in [1], in experiment [2], in experiment [3], in experiment [18], in [4] and in experiment [5] was inactive. The outcome in experiment [6], in [7], in [8], in experiment [9], in [10] and in [11] was inactive. Further, the result in experiment [12], in [13], in experiment [14], in [15], in [16] and in experiment [17] was inactive.
As to `OCC(CO)n1cnc(-c2ccc(F)cc2)c1-c1ccnc(Oc2ccccc2)n1`, the outcome in [1], in [2], in [3], in [18], in [5] and in experiment [6] was inactive. For the same molecule, the result in experiment [7], in [8], in experiment [9], in [10], in experiment [11] and in experiment [12] was inactive. Besides, the molecule was classed as inactive in experiment [13], in experiment [14], in experiment [15], in [16] and in [17]. Also, the AC50 in experiment [4] was 37 µM (active).
In the case of `O=C(O)c1[nH]n(-c2ccc(S(=O)(=O)O)cc2)c(=O)c1N=Nc1ccc(S(=O)(=O)O)cc1`, the call in [1], in [2], in experiment [3], in experiment [18], in [4] and in [5] was inactive. The call in experiment [6], in experiment [7], in experiment [8], in experiment [9], in experiment [10] and in experiment [11] was inactive. Besides, the result in experiment [12], in experiment [13], in experiment [14], in experiment [15], in experiment [16] and in experiment [17] was inactive.
Consider `CCCCC(CC)COP(=O)(OCC(CC)CCCC)OCC(CC)CCCC` (stereo not drawn), for which the molecule was called inactive in experiment [1], in experiment [2], in experiment [3], in [18], in experiment [4] and in [5]. The call in [6], in experiment [7], in experiment [8], in experiment [9], in experiment [10] and in experiment [11] was inactive. Besides, the molecule was classed as inactive in [12], in experiment [13], in experiment [14], in [15], in [16] and in [17].
Consider `CCCCCCCCCC[N+](C)(C)[O-]`, for which the outcome in [1], in [2], in [3], in experiment [4], in experiment [5] and in experiment [6] was inactive. The call in experiment [7], in experiment [8], in experiment [9], in experiment [10], in experiment [11] and in experiment [12] was inactive. For the same molecule, the call in [13], in experiment [14], in experiment [15], in experiment [16] and in experiment [17] was inactive.
Turning to `O=C1O[C@H]([C@H](O)CO)C(O)=C1O`, the molecule was called inactive in experiment [1], in experiment [2], in experiment [3], in experiment [4], in experiment [5] and in [6]. Moreover, the result in experiment [7], in experiment [8], in [9], in experiment [10], in experiment [11] and in experiment [12] was inactive. The result in experiment [13], in experiment [14], in [15], in experiment [16] and in [17] was inactive.

One may read the AC50 as the concentration giving half of the maximal activity seen.

The values above are taken from PubChem BioAssay (EPA / NIEHS).
